Results with a measured potency or affinity are listed apart. The source made the active and inactive calls.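 The calls were made as follows: active = compounds lowering fluorescence with a fitted half-maximal concentration at or below a set limit tied to top dose; inconclusive = flat curve with 30 to 70% inhibition, or poor fit; inactive = the rest.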
Target: Caspase-9 (Homo sapiens) (UniProt P55211)
Assay: inhibitors of purified CASP9 protease – biochemical, fluorescence, plate reader, cherry-picked samples, selectivity assay for caspase-6 inhibitor project, dose response (AID 743293)

Chain of Caspase-9 (Homo sapiens) (P55211 whole entry, looked up): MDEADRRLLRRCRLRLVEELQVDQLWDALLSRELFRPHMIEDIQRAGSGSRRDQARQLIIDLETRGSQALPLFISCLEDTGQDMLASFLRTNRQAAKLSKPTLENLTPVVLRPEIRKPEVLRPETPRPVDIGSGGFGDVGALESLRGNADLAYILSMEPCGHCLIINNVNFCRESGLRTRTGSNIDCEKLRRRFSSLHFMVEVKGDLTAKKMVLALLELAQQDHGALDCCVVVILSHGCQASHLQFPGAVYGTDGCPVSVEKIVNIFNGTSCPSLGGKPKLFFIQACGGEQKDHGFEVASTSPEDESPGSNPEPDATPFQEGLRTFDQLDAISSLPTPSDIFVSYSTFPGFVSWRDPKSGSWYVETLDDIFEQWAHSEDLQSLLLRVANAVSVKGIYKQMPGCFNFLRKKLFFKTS

With CC(Cc1ccc(O)cc1)NCC(O)c1ccc(O)c(O)c1 (stereo unspecified) the outcome was “inactive”.

Reference: PubChem BioAssay AID743293 (Broad Institute, 2014)
